Assay outcomes: PubChem, National Center for Advancing Translational Sciences (NCATS)
MCF10A rerep: A quantitative high throughput screen for small molecules that induce DNA re-replication in MCF 10a normal breast cells; MCF 10A DNA re-replication, Hoechst nuclear intensity, 48 h; Potency, µM (top dose mostly 46.1 µM), usual class: activators; 350,000 tested, 2.9% active; AID 624296, 2012; also: nearly all actives have a fitted effect of over 50% in size
Gal4-VP16 FLuc: VP16 counterscreen qHTS for inhibitors of ROR gamma transcriptional activity | Drosophila S2 Gal4-VP16 UAS-luciferase, luminescence, 20 h | Potency, µM (series often up to 53.6 µM), actives largely listed as inhibitors | 310,000 tested, 3.5% active | AID 2546, 2010;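 also: Gal4-VP16 expression switched on by copper sulfate through the metallothionein promoter; nearly all actives have a fitted effect of over 50% in size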
IL1B secr inh: qHTS for Inhibitors of Inflammasome Signaling: IL-1-beta AlphaLISA Primary Screen; AID 743279, 2014; THP-1 LPS/ATP IL-1B secretion, AlphaLISA, 16 h; active compounds read low; 360,000 tested, 4.7% active; activity change, % at 57.5 µM; in the data active = activity change below about -50%; inconclusive = mostly about -30% to -49%
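Secreted IL-1B measured by AlphaLISA bead assay after 16 h compound exposure of THP-1 cells; compounds (final up to 57.5 uM) added 1 h before LPS (250 ng/mL) and ATP (1.25 mM) stimulation; lower signal means less secretion.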
RORgamma inh: qHTS for inhibitors of ROR gamma transcriptional activity. Nuclear receptor ROR-gamma (Mus musculus), P51450. Drosophila S2 Gal4-RORgamma UAS-luciferase reporter, 20 h. Potency, µM (top dose mostly 53.6 µM), most hits filed as inhibitors. 310,000 tested, 5.4% active. AID 2551, 2010; also: nearly all actives have a fitted effect of over 60% in size
Target sequence (P51450 whole entry, looked up, the tested form may be a part): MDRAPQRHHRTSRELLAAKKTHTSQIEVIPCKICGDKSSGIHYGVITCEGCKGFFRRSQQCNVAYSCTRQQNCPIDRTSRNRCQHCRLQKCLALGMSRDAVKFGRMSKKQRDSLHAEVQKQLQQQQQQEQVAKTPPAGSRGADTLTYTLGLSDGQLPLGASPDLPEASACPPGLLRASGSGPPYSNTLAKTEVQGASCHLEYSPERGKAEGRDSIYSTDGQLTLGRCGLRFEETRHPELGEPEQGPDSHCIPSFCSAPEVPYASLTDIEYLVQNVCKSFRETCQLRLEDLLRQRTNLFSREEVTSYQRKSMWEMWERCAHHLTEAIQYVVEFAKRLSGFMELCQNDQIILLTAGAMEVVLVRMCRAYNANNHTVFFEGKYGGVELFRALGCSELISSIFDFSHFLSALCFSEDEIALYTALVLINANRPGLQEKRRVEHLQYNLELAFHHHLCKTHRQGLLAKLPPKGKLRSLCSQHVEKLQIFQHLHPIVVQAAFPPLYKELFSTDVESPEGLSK
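A Gal4/UAS one-hybrid system in insect cells: metallothionein-promoter Gal4–ROR gamma fusion plus Photinus luciferase reporter. Copper sulfate 700 uM final, 20 hr ambient incubation, luminescent detection after 10 min with reagent.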
SW480 rereplic: A quantitative high throughput screen for small molecules that induce DNA re-replication in SW480 colon adenocarcinoma cells; SW480 DNA re-replication, Hoechst DNA content imaging, 48 h; Potency, µM (highest dose often 46.1 µM), actives largely listed as activators; 340,000 tested, 1.8% active; also: nearly all actives have a fitted effect of over 55% in size
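SW480 cells exposed to compounds for 48 hr at 37 C, 5% CO2, then Hoechst-stained 40 min. Nuclear DNA content imaged by fluorescence scanning (405 nm excitation, 500-530 nm emission); re-replication scored as increased high-intensity nuclei.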
Numbers stand for hits; 0 = inactive; ? = inconclusive; - = no result shown; [ ] = another dose, or the depositor's remark. Only some compounds are listed: those with a hit (about 11% of all), similar ones and a draw of the others. Unless noted, calls follow the shape of the dose curve; as a rule, active = well fitted curve in the direction sought with a large enough effect; inconclusive = small, poorly fitted or top-dose-only effect, or another doubt; inactive = no such curve, though single readings can be large; an effect the other way counts as inactive or inconclusive.

SMILES | MCF10A rerep | Gal4-VP16 FLuc | IL1B secr inh | RORgamma inh | SW480 rereplic
CCc1ccc(-c2cc(C(=O)N/N=C/c3ccco3)[nH]n2)cc1 | ? | 0[10 µM] | 0 | 20µM | 0
COc1ccc(OC)c(N=c2ssnc2Cl)c1 | ? | ? | 0 | 18µM | ?
O=C(N/N=C/c1ccc(N2CCOCC2)cc1)c1ccc(O)cc1 | 0 | ? | 0 | 4.47µM | 0
O=C(CNCCc1ccc(Cl)cc1)Nc1ccc(C(=O)N2CCCCC2)cc1 | 0 | 0 | 0 | 0 | 0
O=C1COc2ccc(S(=O)(=O)N3CCC(C(=O)NCc4ccccc4)CC3)cc2N1 | 0 | 0 | 0 | 0 | 0
O=C(Cc1ccc(Br)cc1)N/N=C/c1cccnc1 | 0 | 0 | ? | 0 | 0
CCSc1ccc(C(=O)Nc2ccc(Br)cn2)cc1[N+](=O)[O-] | ? | 0 | 0 | 0 | 0
CC(NC1CCCCC1)C(=O)NN=C(c1ccccc1)c1ccccc1 (configuration not stated) | 0 | 0 | -63 | 0 | 0
COc1cc(CNc2ncnc3c2ncn3[C@H]2CN(Cc3ccccc3)C[C@@H](COC(C)=O)O2)cc(OC)c1OC | - | - | 0 | - | -
Fc1ccc2c(c1)c1n[nH]c(=S)nc1n2CCc1ccccc1 | 0 | 2.8µM | 0 | 1.4µM | ?
Cc1ccc(-c2nnn3c2nc(Cl)c2ccccc23)cc1 | 4.1µM | 0 | -75 | 0 | ?
O=C(NCCC1=CCCCC1)NC12CC3CC(CC(C3)C1)C2 | ? | 0 | 0 | 0 | 0
O=[N+]([O-])c1ccc(C=Nc2cccc3ccccc23)s1 | 20.6µM | ? | -96.9 | ? | 6.51µM
COc1cc(C(=O)NCC(c2ccc(F)cc2)N2CCOCC2)ccc1OCc1ccccc1Cl (configuration not stated) | ? | - | -59.9 | - | 0
COc1ccc(N2CCN(C(CNC(=O)C(=O)NCCc3c[nH]c4ccccc34)c3ccco3)CC2)cc1 (configuration not stated) | ? | 0 | -52 | 0 | 0
COC(=O)c1ccc(C(NC(=O)OCc2ccccc2)/C(=C/[C@@H](C)C(=O)NCc2ccc(-c3ccccc3)cc2)c2cccnc2)cc1 (some centres not stated) | - | 0 | - | 0 | -
COc1ccc(-c2nc(N)ncc2-c2ccc(OC)c(OC)c2)c(O)c1 | 0 | 0 | -53 | 0 | ?
CNC(=O)C[C@H]1C(=O)N(CCc2ccccc2)C[C@@H]1C | - | - | 0 | - | -
Cc1cc(C)nc(Nc2ccccc2F)n1 | 0 | 0 | 0 | 0 | 23.1µM
Cc1ccc(CC(=O)Nc2nccs2)cc1C | 0 | 2.5µM | 0 | ? | 0
Cc1cc(NC(=O)c2csc([C@@H]3O[C@H](CO)[C@H](O)[C@H](O)[C@H]3O)n2)n(C)n1 | - | - | 0 | - | -
CC1CN(c2nc(-c3ccc(Br)cc3)nnc2-c2ccccc2)CC(C)N1 (configuration not stated) | 0 | ? | -105 | 0 | 0
COc1cccc(NC(=S)N2CCC(c3ccc(C)cc3)C2)c1 (configuration not stated) | ? | ? | -78 | ? | 0
C=C1C(=O)OC2C=C(CO)C3OC3C3OC3(C)CC(OC(=O)/C(=C/C)COC(C)=O)C12 (configuration not stated) | 2.1µM | - | -101 | - | 0.82µM
Cc1ccccc1CNC(=O)CN1C(=O)c2ccccc2S1(=O)=O | 0 | 0 | 0 | 0 | 0
SMILES | MCF10A rerep | Gal4-VP16 FLuc | IL1B secr inh | RORgamma inh | SW480 rereplic
CCCCCCCN1C2=NCCN2c2ccccc21 | 0 | 0 | -55 | ? | 0
O=C(Nc1nc2ccccc2s1)c1ccc(OCC2CCCO2)cc1 (configuration not stated) | 0 | ? | -62.0 | 0 | 0
NC1=NC(=Nc2ccccc2)c2ccccc21 | ? | 0 | ? | 0 | 0[9.22 µM]
Fc1cccc(-c2nnn3c2nc(Cl)c2ccccc23)c1 | 2.6µM | 0 | 0 | 0 | 5.8µM
CCOc1ccc(N/N=C(/C#N)C(N)=O)cc1 | 0 | 0 | 0 | 0 | 0
CC(=O)Nc1cccc(/C(C)=N/NC(=S)NC(C)C)c1 | 0 | ? | 0 | 7.94µM | 0
COc1cccc(CN(C)C(=O)[C@@H](NC(=O)c2ccc(C)cc2)C(C)C)c1 | 0 | 0 | 0 | 0 | 0
Cc1cc(CC(C)C)n(-c2nc3ccccc3c(=O)n2OCc2ccccc2)n1 | 0 | ? | 0 | 1.6µM | 0
CCN(CC)c1ncnc2c1ncn2[C@H]1CN(Cc2ccc(Cl)cc2)C[C@@H](CO)O1 | - | - | 0 | - | -
O=C(Nc1ccccc1)C1Cc2c(-c3ccc(Cl)cc3)ccnc2O1 (configuration not stated) | - | - | -50.7 | - | -
C/C(Cn1nnc([N+](=O)[O-])n1)=N\NC(=O)c1cccc(Cl)c1 | 0 | ? | 0 | 10µM | 0
CCCCn1nc(C(=O)NC2CCCCC2)c2ccccc2c1=O | - | - | 0 | - | -
CCCOc1cccc(-c2nnc(NC(=O)c3ccco3)s2)c1 | 8.2µM | 0 | 0 | 0 | 0
Cc1ccccc1NC(=S)N(Cc1ccco1)C(C)c1ccccn1 (configuration not stated) | 0 | ? | 0 | 13µM | 0
CCCCC(=O)N(C)c1c(C)nc2ccc(C(=O)N3CCN(c4ccccc4)CC3)cn12 | - | - | 0 | - | -
CCCCCC/C=C/c1ccc(C2C3C=CCC(C)C3C(=O)N2Cc2ccccc2)c(F)c1 (configuration not stated) | - | 0 | - | 0 | -
OCCC1CN(Cc2cnc(-c3ccccc3)s2)CCN1C1CCCC1 (configuration not stated) | 0 | 0 | -80.8 | 0 | ?
CCC(C)(C)C(=O)Nc1nnc(CCc2ccccc2)s1 | 0 | ? | 0 | ? | 0
O=C1C2=C(NC(=S)NC2c2ccc(Cl)cc2)NC(c2ccc(Cl)cc2)N1c1ccc(Cl)cc1 (configuration not stated) | ? | 0 | -101.2 | 0 | ?
Oc1c(Cl)cc(Cl)cc1CNc1ccc(Br)cn1 | 11.2µM | 0 | -84.8 | ? | 0
CCC1(c2ccccc2)C(=O)N(C(=O)OC(C)(C)C)N1C(=O)OC(C)(C)C (configuration not stated) | 0 | - | ? | - | 0
COC(=O)NC(/C(C(=O)OC)=C(\C)NCc1ccccc1)c1cccc(C)c1 (configuration not stated) | - | 0[10 µM] | - | 0[10 µM] | -
S=C(Nc1ccc(Cl)cc1)Nc1ccc2c(c1)OCCO2 | 0 | ? | 0 | ? | 5.2µM
COc1ccccc1C(CNC(=O)COc1cc(C)ccc1Cl)N1CCCC1 (configuration not stated) | 0 | - | -64.1 | - | 0
CN1CCN(c2ncnc3c2ncn3[C@H]2CN(Cc3ccc(Cl)cc3)C[C@@H](CO)O2)CC1 | - | - | 0 | - | -
Cc1nn2cc(-c3ccc(-c4ccccc4)cc3)nc2s1 | 0 | ? | 0 | ? | 0
COc1cccc(-c2nc(=S)c3c(n2Cc2ccco2)CCCC3)c1 | 21µM | 0 | 0 | ? | 0
O=C(NC(=S)Nc1ccccc1[N+](=O)[O-])c1ccco1 | 0 | ? | 0 | 7.94µM | 0
Cc1cc(-c2nc3ncccc3o2)ccc1NC(=O)c1ccc([N+](=O)[O-])o1 | ? | - | 0 | - | 0
CN1CCN(CC(=O)N2CCn3c4c(c5cc(C6CCCCC6)ccc53)CCCC42)CC1 (configuration not stated) | ? | ? | -121.1 | 2.24µM | 0
